# PubChem BioAssay (NCATS)
# Inconclusive results are not listed. Where a call stands in place of a potency, no number is given. Values without a mark were called inactive. Calls of active or inactive are those of the source. Calls come from the whole dose curve; as a rule, active = well fitted inhibition curve with a large enough effect; inconclusive = small, poorly fitted or top-dose-only effect; inactive = flat fitted curve, though single readings scatter. Where a SMILES comes first, the peptide text is derived from it. Bridges are numbered along the chain shown (N, C = ends). [ ]: non-standard residue; d: D form. NMeY = CN[CH](Cc1ccc(O)cc1)C(=O)O
# Biological target: Calcium and integrin-binding protein 1 (Homo sapiens) (UniProt Q99828)
# Experiment: Primary qHTS for Identification of Calcium Integrin Binding Protein 1 (CIB1) Competitor (AID 1508620);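 note: GST tagged CIB1 binding a fluorescein labelled alphaIIb integrin peptide tracer; top concentration of the series differs between compounds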
# Details: CIB1-GST / FITC-alphaIIb peptide fluorescence polarization; series mostly up to 114 µM
# Summary of the method: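 Fluorescence polarization competition: CIB1-GST (1 uM final) preincubated with compound 15 min at room temperature, then FITC-labeled alphaIIb peptide (100 nM final) added for another 15 min. Polarization read at Ex 480/Em 540.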
# Calcium and integrin-binding protein 1 (Homo sapiens), sequence (Q99828 whole entry, looked up): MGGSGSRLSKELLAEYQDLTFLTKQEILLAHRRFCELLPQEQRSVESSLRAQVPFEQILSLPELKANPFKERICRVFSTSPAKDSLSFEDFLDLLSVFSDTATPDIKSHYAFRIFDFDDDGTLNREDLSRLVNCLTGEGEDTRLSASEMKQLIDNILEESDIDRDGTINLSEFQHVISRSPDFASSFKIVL
SMILES,Potency,"activity change, negative = inhibition"
C=C[C@H]1[C@H](O[C@@H]2O[C@H](CO)[C@@H](O)[C@H](O)[C@H]2O)OC=C(C(=O)OC)[C@H]1C/C=C(/C=O)[C@@H]1C(C(=O)OC)=CO[C@@H](O[C@@H]2O[C@H](CO)[C@@H](O)[C@H](O)[C@H]2O)[C@@H]1C=C,inactive,–
CC(C)c1nnc(-c2ccc(-c3ccccc3)nc2)n1-c1cccc2nonc12,inactive,–
Cc1noc(-c2ccc(-c3ccc(CC(=O)O)cc3)cc2)c1NC(=O)O[C@H](C)c1ccccc1,inactive,–
CN1c2ccccc2C(=O)N2CCC3c4ccccc4NC3C21 (stereo not given),inactive,–
CC1=C(C(=O)O)/C(=C/CO[C@@H]2O[C@H](COC(=O)/C=C/c3ccc(O)cc3)[C@@H](O)[C@H](O)[C@H]2O)C(O)C1 (stereo not given in full),inactive,–
N#C[C@@H]1C[C@H](F)CN1C(=O)CNC1[C@H]2CN(C(=O)c3ccc(F)cc3)C[C@@H]12 (stereo not given in full),inactive,–
O=C(COc1cccc2c(=O)[nH]ccc12)c1ccccc1,inactive,–
CC1CCC2C(C)(C)[C@@H](O)CC[C@]2(C)C12Cc1c(O)cc3c(c1O2)CN(C(CCC(=O)O)C(=O)O)C3=O (stereo not given in full),inactive,–
COc1c2c(c(C)c3c1C(=O)OC3)O[C@@]1(C)CC(O)C(C(C)(C)O)[C@](C)(CCC(=O)O)[C@H]1C2 (stereo not given in full),inactive,–
CC1CCC2(C(=O)O)CCC3(C)C(=CCC4C5(C)CCC(O)C(C)(CO)C5CCC43C)C2C1(C)O (stereo not given),inactive,–
OC[C@H]1O[C@@H](OC(CCCCc2ccc(O)cc2)CCc2ccc(O)cc2)[C@H](O)[C@@H](O)[C@@H]1O (stereo not given in full),inactive,–
CC(=O)OC1C(O)C2C(C)C3=CC(=O)OC3(O)CC2C2(C)CCCC(C)(CO)C12 (stereo not given),inactive,–
C[C@@H]1CCC2C(C)(C)[C@H](O)CC[C@]2(C)[C@@]12Cc1c(O)cc3c(c1O2)CNC3=O (stereo not given in full),inactive,–
CC(C)C(N)C(=O)OCCOCn1cnc2c(=O)[nH]c(N)nc21 (stereo not given),inactive,–
Cc1ccc(-c2c(C(=O)CF)n(CCCO)c3ncnc(N)c23)cc1,inactive,–
O=C(CCc1nnc2n(Cc3ccc(Cl)cc3)c(=O)c3ccccc3n12)NCCC1=CCCCC1,inactive,–
CCC(C)C1NC(=O)C2CCCN2C(=O)C(NC(C)=O)C(C)OC(=O)C(Cc2ccc(OC)cc2)N(C)C(=O)C2CCCN2C(=O)C(C(C)C)NC1=O (stereo not given) (Ac-TPIVP[NMeY](Me); ester 1-C; configuration not given here),inactive,–
NC(=O)c1cnc(NCCc2ccc(O)c(Cl)c2)nc1NCc1ccccc1,inactive,–
O=C(CSc1nc2c(c(=O)n1-c1ccccc1)SCC2)Nc1ccc(-c2ccccc2)cn1,inactive,–
C[C@@H]1O[C@@H](O[C@H]2[C@H](O)[C@@H](O[C@@H]3O[C@H](CO)[C@@H](O)[C@H](O[C@@H]4O[C@H](CO)[C@@H](O)[C@H](O)[C@H]4O)[C@H]3O)[C@H](O[C@H]3CC[C@@]4(C)C(=CC[C@@H]5C4CC[C@@]4(C)C5C[C@@H]5OC6(CC[C@@](C)(CO[C@@H]7O[C@H](CO)[C@@H](O)[C@H](O)[C@H]7O)O6)[C@@H](C)[C@@H]54)C3)O[C@@H]2CO)[C@H](O)[C@H](O)[C@H]1OC1OC(CO)C(O)C(O)C1O (stereo not given in full),–,-2.87% [at 12.4 µM]

SMILES,Potency,"activity change, negative = inhibition"
Nc1nc2c(ncn2[C@@H]2O[C@@H]3COP(=O)(O)O[C@H]3[C@H]2O)c(=O)[nH]1,inactive,–
O=C(CC1C(=O)Nc2ccccc21)OC[C@H]1O[C@@H](OCCc2ccc(O)cc2)[C@H](O)[C@@H](O)[C@@H]1O (stereo not given in full),inactive,–
CC(=O)OC1C(c2ccccc2)CCC(c2ccccc2)C1OC(C)=O (stereo not given),inactive,–
CNC(=O)c1ccccc1Nc1nc(Nc2ccc3c(c2OC)CCC[C@@H](N2CCN(CCO)CC2)C3)ncc1Cl,inactive,–
COc1c2c(c(CO)c3c1C(=O)OC3)OC1(C)CCC3(O)C(C)(C)OC(=O)CCC3(C)C1C2 (stereo not given),inactive,–
COc1cc(/C=C/C(=O)OC[C@H]2O[C@@](CO)(O[C@H]3O[C@H](CO)[C@@H](O)[C@H](O)[C@H]3O)[C@@H](OC(=O)/C=C/c3ccc(O)c(OC)c3)[C@@H]2O)ccc1O,inactive,–
O=C(CCCCN1CCOCC1)Nc1ccc(-c2cccnc2)cc1,inactive,–
CC1=CC2C(CC1OC1OC(CO)C(O)C(O)C1O)C(C)CC(=O)C2C(C)C (stereo not given),inactive,–
C[C@@]12C[C@]3(O)O[C@H](O1)[C@]1(COC(=O)c4ccccc4)[C@H]3C[C@@]12O[C@@H]1O[C@H](CO)[C@@H](O)[C@H](O)[C@H]1O,inactive,–
Nc1ncnc2c([C@@H]3N[C@H](CO)[C@@H](O)[C@H]3O)c[nH]c12,inactive,–
O=C(O)[C@H](Cc1ccc(Nc2nccc3ccncc23)cc1)NC1=C(Br)C(=O)C12CCCCC2,inactive,–
CC(C)c1ccc2c(c1)C(=O)CC1[C@@](C)(C(=O)O)CCC[C@]21C (stereo not given in full),inactive,–
O=C1N=C(N2CCOCC2)CN1c1ccc(Cl)cc1,inactive,–
CS(=O)(=O)N(CC(=O)NCC1CC1)c1cc(C(F)(F)F)ccc1Cl,inactive,–
N#Cc1cc(F)cc(-c2nc(-c3ccccn3)no2)c1,inactive,–
COc1cc(C(=O)O)ccc1OC1OC(CO)C(O)C(O)C1O (stereo not given),inactive,–
C[C@@]12CC[C@@H]3[C@@](CC[C@H]4[C@@]3(C)CCC[C@@]4(C)C(=O)O)(CC1=O)C2,inactive,–
O=C(Nc1ccc(Cl)cc1F)c1ccccc1O,inactive,–
CC(C)C[C@H](CC(=O)NO)C(=O)N[C@H](C(=O)N[C@@H](C)C(=O)NCCN)C(C)(C)C,inactive,–
COC(=O)C1=CO[C@@H](O[C@@H]2O[C@H](CO)[C@@H](O)[C@H](O)[C@H]2O)[C@H]2[C@@H]1CC(OC)O[C@@H]2C (stereo not given in full),inactive,–
